The values below come from PubChem BioAssay (NCI).

What all share (assay): NCI-60 one-dose screen, 48 h (100 = growth as untreated, 0 = no growth, -100 = all killed)
Conditions in all cases: 10 µM unless noted

The subject of assay [1] is DU-145 prostate.
Assay [2] deals with K-562 leukemia.
Assay [3] deals with MALME-3M melanoma.
Assay [4] deals with MDA-MB-231 breast.
In assay [5] the test system is RXF 393 renal.
Assay [6] relates to SF-268 CNS.
Assay [7] concerns SF-295 CNS.
The subject of assay [8] is SF-539 CNS.
Assay [9] deals with UACC-257 melanoma.
Assay [10] has as its system M14 melanoma.
Assay [11] relates to HCT-15 colon.
For assay [12], the system named is HT29 colon.
The subject of assay [13] is SNB-75 CNS.
For assay [14], the system named is SNB-19 CNS.
The subject of assay [15] is U251 CNS.
The test system of assay [16] is PC-3 prostate.
The subject of assay [17] is SK-MEL-5 melanoma.
The test system of assay [18] is UACC-62 melanoma.
Assay [19] relates to LOX IMVI melanoma.
The test system of assay [20] is SK-MEL-28 melanoma.

Compounds without any hit were thinned out: in the full panel of roughly 83,000, 20% have a hit.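 Values shown are percent growth following 48 h exposure of cells in 96-well plates to a single concentration of compound; below 10 was considered active.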 A number with no mark means an inactive call. The source made the active and inactive calls.

For `CCCCCCCCCCCCCCCCCCOc1ccc(CC(=O)OCC[N+]2(C)CCCC2)cc1`, the growth in [1] is 106%; in assay [2] it was 92.2%; in [3], 117%; in assay [4], 111%; in assay [5], 101%; in assay [6] it was 104%. In addition, the growth in [7] was 90.6%; in assay [8], 99.7%; in assay [9], 107%; in assay [10], 97.9%; in assay [11] it was 97.8%; in assay [12], 98.6%. Moreover, the growth in assay [13] is 106%; in assay [14], 90.8%; in [15], 85.8%; in [16], 99.9%; in assay [17], 103%; in [18] it was 96.2%. In addition, the growth in [19] was 42.5%; in [20], 106%.
For the compound `CN(C)CCNc1nc2ccccc2c2c1c1c(n2Cc2ccccc2)-c2ccccc2C1=O`, the growth in assay [1] is -100% (active); in assay [2] it was -57.9% (active); in assay [3] it was -59% (active); in assay [4], -79.8% (active); in assay [5], -65.5% (active); in assay [6], -81.9% (active). Also, the growth in assay [7] was -77.3% (active); in assay [8], -91.3% (active); in assay [9], -85.3% (active); in assay [10], -81.8% (active); in [11], -88.2% (active); in assay [12], -100% (active). Also, the growth in assay [13] is -96.1% (active); in assay [14], -86.3% (active); in assay [15] it was -95.9% (active); in assay [16], -88.6% (active); in [17] it was -100% (active); in [18] it was -94.1% (active). Also, the growth in assay [19] is -96.2% (active); in [20], -100% (active).
For `O=c1[nH]ccc2nc(N3CCC(O)CC3)nc(Nc3ccc(N4CCOCC4)cc3)c12`, the growth in assay [1] was 59.8%; in assay [2] it was 70.1%; in assay [3], 28.4%; in [4], 64.3%; in assay [5], 15.6%; in [6], 61.9%. Further, the growth was 108% in assay [7]; 28.7% in assay [8]; 53.2% in assay [9]; 41.4% in assay [10]; 31.2% in assay [11]; 23.2% in assay [12]. Further, the growth in [13] is 63.5%; in assay [14], 97.1%; in [15] it was 88.2%; in assay [16], 89.8%; in assay [17], 39%; in [18], 80.3%. Also, the growth in assay [19] was 46.4%; in assay [20], 82.6%.
As to `O=c1c2c3c(sc2nc(N/N=C/c2ccc(Br)cc2)n1Cc1ccccc1)CCCC3`, the growth in [1] was 81.6%; in assay [2], 79.9%; in assay [3], 91.6%; in [4], 50.2%; in [5], 73.2%; in [6], 68.4%. Also, the growth in assay [7] is 34.3%; in [8], 50%; in [9], 78.9%; in assay [10], 75.8%; in [11], 78.1%; in assay [12] it was 101%. Moreover, the growth in assay [13] is 106%; in assay [14], 76.4%; in assay [15], 70.3%; in assay [16] it was 70.2%; in [17] it was 87.2%; in assay [18], 88.7%. Moreover, the results for the growth in [19] and in assay [20] were 73% and 120%, respectively.
`O=C1Nc2ccc(F)cc2C12Nc1cc(Cl)ccc1S2` (stereo not given): the growth is 101% in assay [1]; 48.6% in assay [2]; 88.6% in [3]; 88.1% in [4]; 110% in assay [5]; 100% in [6]. The growth in [7] was 89.8%; in assay [8] it was 93.8%; in [9], 109%; in assay [10], 90.9%; in [11] it was 82.3%; in assay [12], 103%. In addition, the growth is 70.9% in assay [13]; 92.1% in assay [14]; 94.6% in assay [15]; 57.3% in assay [16]; 83.4% in assay [17]; 75.4% in assay [18]. Also, the growth in assay [19] was 85.6%; in assay [20], 118%.
For `COC(=O)c1c2c(c(C)[n+]([O-])c1C)C(=O)C(NCc1ccc(F)cc1)=CC2=O`, the growth in assay [1] was 42.5%; in [2], 9.12% (active); in [3] it was -95.7% (active); in assay [4], 1.94% (active); in [5], 56.9%; in [6], 23%. Also, the growth in assay [7] is 69.1%; in assay [8], 0.757% (active); in assay [9], -36.8% (active); in [10] it was 2.89% (active); in [11], 14%; in assay [12], 7.24% (active). The growth is 128% in [13]; 3.72% (active) in [14]; -13.9% (active) in [15]; 3.57% (active) in assay [16]; -47.9% (active) in assay [17]; -35.5% (active) in assay [18]. The growth in assay [19] is 20.3%; in assay [20] it was 72.4%.
In the case of `Cc1cc(=O)oc2c1ccc1oc(C#N)c(C)c12`, the growth in [1] was 102%; in assay [2] it was 108%; in assay [3], 97.2%; in assay [4], 107%; in assay [5] it was 113%; in assay [6] it was 99.9%. In addition, the growth in [7] was 102%; in assay [8] it was 98.9%; in [9], 105%; in assay [10] it was 100%; in assay [11] it was 98.9%; in [12], 93.4%. The growth in assay [13] was 92.9%; in assay [14], 99.9%; in assay [15], 99.4%; in assay [16] it was 90.4%; in [17], 100%; in [18] it was 99.9%. The growth was 88.2% in [19] and 96.5% in assay [20].
